Compound activity as filed in PubChem.
TDP1 cell CPT: qHTS for Inhibitors of human tyrosyl-DNA phosphodiesterase 1 (TDP1): qHTS in cells in presence of CPT; chicken DT40 Tdp1-/-;hTDP1 cells + 20 nM CPT, ATP luminescence, 48 h; Potency, µM (highest dose often 46.2 µM), for the others: top-dose activity change, negative = growth inhibition, usual class: inhibitors; 12% of 420,000 active; AID 686979, 2013; note: potency is the fitted concentration of half-maximal effect; % is set by controls: 0 for no effect and ±100 for the full control effect; nearly all actives have a fitted effect of over 55% in size
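Chicken DT40 Tdp1-/- cells stably complemented with human TDP1 were seeded at 400 cells/well in medium containing 20 nM camptothecin, exposed to pin-transferred compounds, and grown at 37 °C for at least 48 hr. Viability was read as ATP luminescence.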
DT40 TDP1 no CPT: qHTS for Inhibitors of human tyrosyl-DNA phosphodiesterase 1 (TDP1): qHTS in cells in absence of CPT. Potency, µM (series often up to 46.2 µM), for the others: at the top dose activity change, negative = growth inhibition, actives largely listed as inhibitors. AID 686978, 2013. DT40 Tdp1-/- hTDP1 cells, no CPT, ATP luminescence, 48 h. 15% of 420,000 active; note: potency is the fitted concentration of half-maximal effect; % is set by controls: 0 for no effect and ±100 for the full control effect; nearly all actives have a fitted effect of over 55% in size
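Chicken DT40 Tdp1-/- cells stably complemented with human TDP1 were seeded at 400 cells/well with DMSO in place of 20 nM camptothecin. After compound pinning, cells grew at least 48 hr at 37 °C; viability read by CellTiter-Glo luminescence.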
TGFb inhibitor: qHTS for Inhibitors of TGF-b | HepG2 CAGA-GFP TGF-b/SMAD3 reporter, GFP fluorescence, 18 h; TGF-beta stimulated, 500 pg/mL final | AID 588855, 2011 | 1.2% of 410,000 active | Potency, µM (highest dose often 46.1 µM), for the others: top-dose activity, negative = inhibition, actives largely listed as inhibitors; note: potency is the fitted concentration of half-maximal effect; % is set by controls: 0 for no effect and ±100 for the full control effect; nearly all actives have a fitted effect of over 65% in size
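GFP signal (ex488/em500-530) from TGF-beta-stimulated HEPG2 CAGA-GFP cells, 500 pg/mL final, 18 h at 37 degrees C in DMEM plus 1% FBS, normalized to unstimulated and DMSO-stimulated controls.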
IL-1B inflam inh: qHTS for Inhibitors of Inflammasome Signaling: IL-1-beta AlphaLISA Primary Screen | 4.7% of 360,000 active | THP-1 LPS/ATP IL-1B secretion, AlphaLISA, 16 h; active compounds read low | activity change, % at 57.5 µM; in the data active = activity change below about -50%; inconclusive = mostly about -30% to -49%; note: % is set by controls: 0 for no effect and ±100 for the full control effect
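THP-1 cells pretreated 1 hr with compounds (up to 57.5 uM final), then stimulated with LPS (250 ng/mL final) plus ATP (1.25 mM final); secreted IL-1B measured by AlphaLISA after 16 hr, decreased signal indicating inhibition.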
HepG2 tox: qHTS for Inhibitors of TGF-b: Cytotox Counterscreen; HepG2 CAGA-GFP viability, ATP luminescence, 18 h; Potency, µM (top dose mostly 46.1 µM), without a hit: top-dose activity change, negative = cytotoxicity, usual class: cytotoxic; 0.76% of 410,000 active; note: potency is the fitted concentration of half-maximal effect
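HepG2 CAGA-GFP cells (1000/well, DMEM with 1% FBS) received compound, then TGF-beta at 500 pg/mL final, and were incubated 18 hours at 37 degrees C. Viability was read by CellTiter-Glo luminescence. Media-only wells were set as complete cell-killing and DMSO as no toxicity.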
TDP1 inh: qHTS Assay for Inhibitors of Tyrosyl-DNA Phosphodiesterase (TDP1); Tyrosyl-DNA phosphodiesterase 1 (Homo sapiens), Q9NUW8; recombinant TDP1, AlphaScreen DNA substrate cleavage; Potency, µM (series often up to 130 µM), for inactives: at the highest dose activity change, negative = inhibition, actives largely listed as inhibitors; 0.28% of 350,000 active; AID 485290, 2010; note: potency is the fitted concentration of half-maximal effect; % is set by controls: 0 for no effect and ±100 for the full control effect; nearly all actives have a fitted effect of over 40% in size
Target sequence (Q9NUW8 whole entry, looked up): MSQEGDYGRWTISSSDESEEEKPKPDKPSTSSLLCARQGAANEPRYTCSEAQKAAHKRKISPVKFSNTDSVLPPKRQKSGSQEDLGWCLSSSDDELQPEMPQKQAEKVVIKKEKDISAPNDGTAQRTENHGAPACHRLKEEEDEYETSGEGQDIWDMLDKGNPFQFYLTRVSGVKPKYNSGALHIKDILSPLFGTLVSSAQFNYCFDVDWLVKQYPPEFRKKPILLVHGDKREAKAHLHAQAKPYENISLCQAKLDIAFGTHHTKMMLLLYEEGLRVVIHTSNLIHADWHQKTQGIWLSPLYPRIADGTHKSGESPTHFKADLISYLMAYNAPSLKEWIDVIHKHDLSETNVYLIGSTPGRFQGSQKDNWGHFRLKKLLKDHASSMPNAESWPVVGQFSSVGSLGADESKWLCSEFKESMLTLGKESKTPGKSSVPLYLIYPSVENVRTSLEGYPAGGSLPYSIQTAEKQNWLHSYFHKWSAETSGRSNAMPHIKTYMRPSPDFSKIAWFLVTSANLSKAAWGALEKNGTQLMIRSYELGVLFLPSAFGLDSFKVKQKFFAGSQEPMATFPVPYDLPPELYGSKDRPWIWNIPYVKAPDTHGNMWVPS
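Signal: AlphaScreen proximity between streptavidin donor and anti-FITC acceptor beads on intact substrate. Reaction: Tdp1 1 nM, substrate 15 nM final, 5 min RT after 15 min compound preincubation.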
* marks the source's active call; other numbers are inactive results; i = inactive; ? = inconclusive; . = no result shown; [ ] = remark or other dose. Rows were chosen to be rich in hits. Some 19% of all compounds tested hit in one or more screens of this group. Unless noted, calls come from the whole dose curve; as a rule, active = well fitted curve in the direction sought with a large enough effect; inconclusive = small, poorly fitted or top-dose-only effect, or another doubt; inactive = no such curve, though single readings can be large; an effect the other way counts as inactive or inconclusive.

SMILES | TDP1 cell CPT | DT40 TDP1 no CPT | TGFb inhibitor | IL-1B inflam inh | HepG2 tox | TDP1 inh
O=S(=O)(O)c1cccnc1SCc1ccccc1 | -14% | -4% | -15% | -1 | -14% | .
CCc1cc(C(=O)N/N=C/c2ccc(OC)cc2)c2ccccc2n1 | 7.3µM* | 3.3µM* | 1% | 15 | -8% | .
CCn1c(SC)nc2cc(S(=O)(=O)N3CCCCC3)ccc21 | 1.6µM* | -25% | -1% | -12 | -25% | 0%
CC1CCCN(c2nc3c(-c4ccc(Cl)cc4)nnn3c3ccccc23)C1 (configuration not stated) | 12% | 11% | 0% | . | 3% | 1%
CC(=O)N1CCN(C(=O)c2cc3c(s2)CCC(C)C3)CC1 (configuration not stated) | -23% | -24% | ? | -2 | -1% | -10%[0.505 µM]
C=CCNc1nnc(SC2CC(=O)N(c3ccc(OC)cc3)C2=O)s1 (configuration not stated) | 3.7µM* | 4.6µM* | -6% | -11 | -19% | 0%
COCCCNC(=O)Cn1c(=O)n(-c2ccccc2)c(=O)c2c1c1cc(OC)ccc1n2C | -5% | -15% | 0% | . | -5% | 3%
Cc1nonc1NC(=O)CSc1nc(C23CC4CC(CC(C4)C2)C3)nc2ccccc12 | ? | ? | ? | -90* | -74% | .
CO[C@H]1COC(=O)C/C=C\[C@H](C)[C@@H](OC)COC(=O)[C@H](C)COC(=O)C/C=C\[C@@H]1C | . | . | . | . | . | 8%[21 µM]
Cc1cc(Cl)ccc1NC(=O)COC(=O)CCNS(=O)(=O)c1ccccc1 | -12% | -11% | -4% | -8 | -3% | 1%
C[C@]12c3[nH]c4ccccc4c3CCN1C(=O)C(CC(=O)NCc1ccco1)C[C@@H]2C(=O)N1CCCCC1 (some centres not stated) | ? | ? | -16% | -6 | -27% | 8%
CC1=C(/C=C/C(C)=C/C=C/C(C)=C/C=C/C=C(C)/C=C/C=C(C)/C=C/C(=O)[C@]2(C)CC(O)CC2(C)C)C(C)(C)CC(O)C1 (some centres not stated) | 20% | 9% | . | . | . | 11%[56.1 µM]
COc1ccccc1NC(=O)CSC1=Nc2ccccc2C2=NC(CC(=O)NCc3ccco3)C(=O)N12 (configuration not stated) | ? | ? | 48% | . | -23% | 8%
CN(C)CCCN(C(=O)c1ccc(S(=O)(=O)N2CCCCCC2)cc1)c1nc2ccc(F)cc2s1 | ? | ? | 0% | -105* | -32% | 9%
O=C(/C=C/NNC(=O)c1ccccc1)c1ccccc1 | 0.58µM* | 0.82µM* | -29% | 37 | -17% | 6%
Cc1ccccc1N(CC(=O)NCC1CCCO1)C(=O)CNS(=O)(=O)c1ccc(F)cc1 (configuration not stated) | 1% | -11% | -4% | -12 | 8% | 10%
CCOc1cc2nc(-c3ccc(OC)c(OC)c3)nc(N3CCOCC3)c2cc1OC | 21µM* | ? | 3% | -30 | -44% | -4%
CCOC(=O)c1c(NC(=O)Cc2ccccc2)sc2c1CCN(CC)C2 | ? | ? | -21% | ? | -23% | .
Cc1cc2c(cc1S(=O)(=O)CCC(=O)N(C)Cc1ccccc1)OCC(=O)N2 | -15% | -22% | 3% | 3 | -17% | 13%
Cc1cc(C)cc(NC(=O)CSc2nccn2-c2ccccc2)c1 | ? | 23µM* | 0% | . | -9% | 9%
O=S(=O)(c1ccc(F)cc1)N(CCO)CC(O)Cn1c2ccccc2c2ccccc21 (configuration not stated) | ? | 16µM* | ? | -4 | -67% | 8%
COc1ccc(Cc2nn3c(-c4ccccc4OC)nnc3s2)cc1 | -24% | ? | -10% | -3 | -9% | 7%
CC1CC(=S)Nc2ccccc2N1C(=O)Nc1ccccc1 (configuration not stated) | 4% | -10% | -2% | 11 | -36% | 5%
CCOC(=O)c1ccc(-c2c(-c3ccc(OC)cc3)oc(=O)c3cc(OC)c(OC)cc23)cc1F | 21µM* | 10µM* | -2% | 15 | 1% | 0%
COC(=O)c1ccc2nc(-c3ccc(C)cc3)c(CC3CCCCC3)n2c1 | 21µM* | 16µM* | ? | 9 | -27% | .
SMILES | TDP1 cell CPT | DT40 TDP1 no CPT | TGFb inhibitor | IL-1B inflam inh | HepG2 tox | TDP1 inh
CC(=O)Nc1ccc(S(=O)(=O)NCCSCc2c(Cl)cccc2Cl)cc1 | ? | ? | 6% | -66* | -15% | 4%
COc1cc(NS(=O)(=O)c2c(C)oc3c(F)c(F)c(F)c(F)c23)cc(OC)c1OC | 23µM* | 18µM* | -3% | 16 | -20% | 1%
Cc1ccc(S(=O)(=O)c2nnn3c2nc(NCCc2ccccc2)c2sccc23)cc1 | 16µM* | ? | 51% | . | -12% | 5%
COc1cc(OC)cc(C(=O)NC(=S)NNC(=O)[C@H]2C[C@@H]2c2ccccc2)c1 | ? | 18µM* | 4% | 43 | -1% | 11%
CCc1ccc(NC(=O)CSc2nncn2-c2cccnc2)cc1 | 27% | -14% | -5% | -4 | -13% | -20%
CN1CCN(c2ncnc3ccc(-c4ccoc4)cc23)CC1 | 12µM* | 23µM* | . | . | . | .
CCCCc1ccc(S(=O)(=O)NCCc2ccncc2)cc1 | 23µM* | 12µM* | ? | 18 | -24% | 3%
O=C(Oc1ccc[nH]c1=O)c1ccc(F)cc1 | 48% | -12% | 15% | 11 | 3% | .
CCOC(=O)c1c(NC(=S)Nc2ccc(Cl)cc2)sc2c1CCN(C)C2 | 16µM* | ? | 2% | -15 | -39% | 5%
CN(C)S(=O)(=O)c1ccc(NC(=O)N2CCN(c3cccc(C(F)(F)F)c3)CC2)cc1 | 3.7µM* | 2.6µM* | -31% | -4 | -45% | 6%
c1ccc2c(-c3c[nH]c4ccccc34)c3ccccc3nc2c1 | ? | 16µM* | ? | -19 | -29% | -12%
COCCN1C(=O)CCC1(C)c1nnnn1-c1ccc2ccccc2c1 (configuration not stated) | 13% | 6% | . | 47 | . | .
COc1ccc(NCc2ccccc2-c2nnc(-c3ccccc3)o2)cc1Cl | -16% | -16% | -4% | . | 0% | 0%
Cc1cc(C)c2c(=O)cc(C(=O)Nc3ccc(S(=O)(=O)Nc4onc(C)c4C)cc3)oc2c1 | -10% | -15% | -2% | . | 5% | 10%
CCOc1ccc(-n2c(SCC(=O)Nc3ccc(F)cc3)nc3c([nH]c4ccccc43)c2=O)cc1 | ? | ? | -2% | . | -3% | 2%
CC(C)(C)OC(=O)NCCCCCNC(=O)c1nc[nH]c1C(=O)N1CCc2ccccc2C1 | ? | ? | 9% | 10 | 1% | 2%
